The values that follow come from PubChem BioAssay AID848 (Columbia University Molecular Screening Center, 2007).

The whole screen tested about 93,000 compounds, of which about 160 (0.17%) were called active.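 How the source made its calls: active means cell count reduction exceeding the screen mean by over 5 SD, scaled to untreated wells per plate (cut at about 78% in these data); inactive means the rest.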 What follows is part of a selection rich in actives, with near analogues and random picks from the rest.

The assay in a line: cytotoxicity in TNFa-stimulated HUVEC, primary screen, cytotoxicity control for VCAM1 expression modulator project, imaging, Hoechst nuclei count (AID 848).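 Further: cells counted after 24 h of TNF alpha exposure following the 1 h pretreatment.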 The following applies: HUVEC TNFalpha-stimulated, at 2 µM, stronger effect = higher value.
With `CC(C(=O)Nc1ccc(F)c(F)c1F)N1CCCCCC1` (configuration not stated), the cell count reduction is 0% (inactive).

`CCn1c(SC)nc(O)c(C(c2ccc(OC)c(O)c2)c2c(O)nc(SC)n(CC)c2=O)c1=O`: the cell count reduction was -7.3% (inactive).

For the compound `O=C(CSc1nnc(-c2c[nH]c3ccccc23)o1)c1ccccc1`, the cell count reduction is -13.6% (inactive).

Consider `Cc1ccc(C2CC2C(=O)NN)cc1` (configuration not stated), for which the cell count reduction is -10.3% (inactive).

In the case of `C=CCNc1cnn(-c2ccc(C)cc2)c(=O)c1Cl`, the cell count reduction was -7.9% (inactive).

Consider `CCOC(=O)N1CCC(N(CCOC)C(=O)Nc2ccc(C)c(C)c2)CC1`, for which the cell count reduction is 10.5% (inactive).

`COC(=O)c1ccc(C(=O)Nc2cc(Cl)ccc2Cl)cc1NC(=O)c1ccccc1C`: the cell count reduction was -7.7% (inactive).

Consider `Fc1ccccc1COc1ccccc1CNCc1ccncc1`, for which the cell count reduction is 2.6% (inactive).

For the compound `CCSc1nnc(-c2cc3c(s2)-c2ccccc2CC3)o1`, the cell count reduction is -4.1% (inactive).

On to `COc1ccc(CCNC(=S)NC(=O)/C=C/c2ccc(C)cc2)cc1OC`, for which the cell count reduction is -29.7% (inactive).

As for `NC(=O)C1(N2CCCCC2)CCN(C(=S)Nc2ccc(Cl)cc2)CC1`, the cell count reduction is 5.1% (inactive).

In the case of `CC1CC(C)CN(C(=O)CSc2nnc(CSc3ncccn3)n2C)C1` (configuration not stated), the cell count reduction is -24.8% (inactive).

Take `O=C(CSc1ccc(/C=N/NC(=O)c2cccc(F)c2)o1)Nc1ccccc1`: the cell count reduction was -19.1% (inactive).

Turning to `CC(C)C(=O)Nc1cccc(NC(=S)NC(=O)C(c2ccccc2)c2ccccc2)c1`, the cell count reduction is -31.2% (inactive).

For the compound `Cc1cc(=O)oc2cc(OC(C)C(=O)Nc3ccc(N4CCOCC4)cc3)ccc12` (configuration not stated), the cell count reduction was -7.6% (inactive).

Regarding `c1ccc2c(CSCc3nc4ccccc4[nH]3)cccc2c1`, the cell count reduction was -12.2% (inactive).

With `Cc1c(NC(=O)/C=C/C(=O)O)cccc1[N+](=O)[O-]`, the cell count reduction was -2.4% (inactive).

As for `Cc1cc2c(cc1C)N(C(=O)CN1C(=O)c3ccccc3C1=O)C(C)(C)c1ssc(=S)c1-2`, the cell count reduction is -9.3% (inactive).

For the compound `Cc1ccc(-n2c(CNc3ccc(F)cc3)nnc2SCC(=O)N2CCOCC2)cc1`, the cell count reduction was -20.7% (inactive).

In the case of `Cc1cc(C)n2nc(C(=O)NC(C)(C)C)nc2n1`, the cell count reduction was 14.4% (inactive).

Take `Clc1ccc(-n2nnnc2CN2CCCCC2)cc1Cl`: the cell count reduction was -12.5% (inactive).

As to `COC(=O)c1cccc(N(C(=O)c2ccco2)C(C(=O)NC2CCCC2)c2ccco2)c1` (configuration not stated), the cell count reduction was 1.3% (inactive).

With `CN1/C(=c2/s/c(=C3/C(=O)N(c4ccccc4)NC3=Nc3ccccc3)n(C)c2=O)C(C)(C)c2ccccc21`, the cell count reduction was 3.8% (inactive).

As for `CCC(C(=O)NCc1ccc(OC)cc1)n1nc(C)n2c(cc3occc32)c1=O` (configuration not stated), the cell count reduction was -4.6% (inactive).

For `O=C(Cc1ccc(S(=O)(=O)N2CCCC2)s1)NC1CCCCCC1`, the cell count reduction is -12.9% (inactive).

Regarding `O=C1c2ccccc2C(=O)N1CC1c2ccccc2CCN1S(=O)(=O)c1ccccc1` (configuration not stated), the cell count reduction was -14.8% (inactive).

As to `COc1cc(/C=N/O)cc(Br)c1OS(=O)(=O)c1ccc(C)cc1`, the cell count reduction is -20% (inactive).

Turning to `C/C(=N\NS(=O)(=O)c1cccc([N+](=O)[O-])c1)c1cc2ccccc2o1`, the cell count reduction was -56% (inactive).

`O=S(=O)(N/N=C\c1cccn1-c1ccccc1)c1ccc2ccccc2c1`: the cell count reduction was -15.3% (inactive).

With `CSc1nc2ccccc2cc1/C=C(\C#N)c1ccc(Cl)cc1Cl`, the cell count reduction is -9% (inactive).

As to `C=CCn1c(-c2ccc(Cl)cc2)ccc(C#N)c1=O`, the cell count reduction was 4.1% (inactive).

For `Cc1nnc(NC(=O)CSc2nc(C3CCCCC3)nc3ccccc23)s1`, the cell count reduction is -7.9% (inactive).

As for `COc1ccc2c(Cl)c(C(=O)NCc3ccco3)sc2c1`, the cell count reduction is -12% (inactive).

Turning to `COc1ccc(C(=O)NC(=S)Nc2ccccc2N2CCN(S(C)(=O)=O)CC2)cc1OC`, the cell count reduction was -26.7% (inactive).

In the case of `CSCc1cc(N(C)C)nc(SCc2ccc(Cl)cc2Cl)n1`, the cell count reduction is -3% (inactive).

In the case of `Cc1cccc(N2CCN(S(=O)(=O)c3ccc4[nH]c(=O)c(=O)[nH]c4c3)CC2C)c1` (configuration not stated), the cell count reduction is -4.3% (inactive).

Regarding `O=C(CCCN1C(=O)c2ccccc2C1=O)Oc1ccc(Cl)cc1`, the cell count reduction was -17.1% (inactive).

`CCOC(=O)/C(=C\c1ccc([N+](=O)[O-])cc1)C(=O)c1cc(C(C)=O)c(Nc2ccccc2)s1`: the cell count reduction was 5.8% (inactive).

`CSc1ccc(C#N)cc1NC(=O)c1ccc(Cl)cc1`: the cell count reduction is -0.4% (inactive).

As to `O=C(Nc1ccccc1Cl)O/N=C(/c1ccccc1)c1ccccn1`, the cell count reduction is 9.5% (inactive).

For the compound `CC1(C)Cc2c(sc3nc(SCC(=O)NCc4ccccc4)n(-c4ccccc4)c(=O)c23)CS1`, the cell count reduction was -2.4% (inactive).

Consider `COc1ccc(-c2c(C(C)=O)c(C)nc3sc4c(=O)n(-c5ccc(C)cc5)nnc4c23)cc1`, for which the cell count reduction is -14.8% (inactive).

Consider `COCCn1c(SCc2nc3cc(OC)c(OC)cc3c(=O)[nH]2)nnc1-c1ccncc1`, for which the cell count reduction is -3.6% (inactive).

Turning to `CCC(=O)Nc1ccc(C(=O)Nc2cccc(OC)c2)cc1`, the cell count reduction was -29.2% (inactive).

For the compound `O=C(NC1CC1)c1ccc2c(c1)NC(=O)c1ccccc1S2`, the cell count reduction is -13.8% (inactive).

With `C=CCn1c(SCC(=O)c2c(N)n(C)c(=O)n(C)c2=O)nc2sc(CC)cc2c1=O`, the cell count reduction was -45.1% (inactive).

Consider `Cc1cc([N+](=O)[O-])c(N2CCC[C@@H]2C(=O)O)c([N+](=O)[O-])c1`, for which the cell count reduction is -11.9% (inactive).

`Cc1n[nH]c(=S)n1/N=C/c1ccc(Br)o1`: the cell count reduction was -5.8% (inactive).

Regarding `N/C(=N\OC(=O)CCc1ccccc1)c1ccc(Cl)cc1`, the cell count reduction is -44% (inactive).

With `CCc1ccc(C(=O)CSc2nnc(C)c(=O)[nH]2)cc1`, the cell count reduction was -4.6% (inactive).

`Cc1ccc(S(=O)(=O)N(CC(=O)N2CCc3ccccc3C2)c2cccc(Cl)c2)cc1`: the cell count reduction is 0% (inactive).

As to `N#Cc1ccccc1CN1C(=O)S/C(=C/c2cccn2-c2cccc(C(=O)O)c2)C1=O`, the cell count reduction was 7.4% (inactive).

Take `COc1ccccc1-c1n[nH]c2c1[C@H](C)CC[C@H]2C(C)C`: the cell count reduction is -1.8% (inactive).

Take `CCc1ccc(NC(=O)CN2C(=O)CSC2=O)cc1`: the cell count reduction is -18.2% (inactive).

For the compound `O=C(NNS(=O)(=O)c1ccc(Cl)cc1)C1CCN(Cc2ccccc2)CC1`, the cell count reduction is -18.3% (inactive).

In the case of `COCCCNCC(=O)Nc1sc(C)c(C)c1C(=O)OC`, the cell count reduction was -27.9% (inactive).

Turning to `c1ccc(C2CCC(N3CCC(N4CCCCC4)CC3)CC2)cc1` (configuration not stated), the cell count reduction is -1.7% (inactive).
